Compounds with a hit are over-represented: about 4.8% of the library has one in this group of screens.
hcDAF12 agonist – H. contortus DAF-12 nuclear receptor activators, primary screen, cell-based, luminescence, HEK293, lit1-tk-luc reporter; activation, % at 6.8 µM; actives 1.4% (n = 370,000); HEK293 hcDAF-12 lit1-tk-luc reporter; 0% DMSO, 100% Δ7-dafachronic acid; AID 652067, 2013;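 active means activation above the mean of all tested compounds plus 3 SD, cut at about 5.5% in these data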;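 further: 100% = response to 3 µM Δ7-dafachronic acid high control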
ssDAF12 agonist – S. stercoralis DAF-12 nuclear receptor activators, primary screen, cell-based, luminescence, HEK293, GRIP1 co-expression, lit1-tk-luc. activation, % at 6.8 µM. Nuclear hormone receptor DAF-12 (Strongyloides stercoralis). HEK293 ssDAF-12/GRIP1 lit1-tk-luc reporter; % of 3 µM dafachronic acid response. actives 1% (n = 370,000);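 active means activation above the mean over all tested compounds plus 3 SD, cut at about 0.9% in these data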;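 further: 0% = DMSO-only wells and 100% = 3 µM delta7-dafachronic acid wells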
SMARCA2 act – SMARCA2 (BRM) function activators, primary screen, cell-based, luminescence, high throughput; MG213 cells, MMTV-luciferase reporter, dexamethasone, overnight; activation, % at 9.1 µM; actives 1% (n = 370,000); in the data active means activation above about 7.8%;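 further: 0% = vehicle wells and 100% = reference activator wells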
hgDAF12 agonist – H. glycines DAF-12 receptor agonists, primary screen, cell-based, luminescence, HEK293, GAL4 fusion, UAS-luciferase; Nuclear hormone receptor DAF-12 (Heterodera glycines), GAL4 fusion; HEK293 GAL4-hgDAF12 UAS-luciferase reporter, agonist luminescence; normalized to butyrate control; activation, % at 6.8 µM; actives 1.8% (n = 370,000);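 active means activation above a cutoff set at the mean of all screened compounds plus 3 SD, cut at about 10% in these data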;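 further: 0% = DMSO wells and 100% = sodium butyrate wells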
DAX1 inh-1 – DAX1 (NR0B1) inhibitors, primary screen, cell-based, HEK293, Gal4-DAX1, luciferase luminescence; Nuclear receptor subfamily 0 group B member 1 (Homo sapiens), P51843; HEK293 Gal4-DAX1 luciferase reporter; inhibition, % at 6.75 µM; actives 0.99% (n = 340,000);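 active means inhibition above the mean over all tested compounds plus 3 SD, cut at about 4.2% in these data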;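 further: 0% = DAX1-transfected cells with DMSO and 100% = empty-vector control cells with DMSO; inhibition shows as a rise in luminescence from relieved DAX1 repression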
DAX1 inh-2 – DAX1 (NR0B1) inhibitors on StAR promoter, primary screen, cell-based, luminescence, SF-1 (NR5A1), full-length DAX-1. HEK293T StAR-luciferase reporter, SF-1/DAX-1 repression relief. inhibition, % at 6.8 µM. actives 1.1% (n = 370,000);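 active means inhibition above the mean over all tested compounds plus 3 SD, cut at about 3.6% in these data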;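 further: 0% = DAX-1 cells with DMSO and 100% = cells lacking DAX-1 with DMSO; higher inhibition means more luminescence from relief of DAX-1 repression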
LXRb hcDAF ctr – LXR agonists, Gal4 luciferase reporter, confirmation, counter-screen for hcDAF-12 agonist project, cell-based, luminescence, HEK293, H. contortus campaign; activation, % at 6.8 µM; HEK293 Gal4-LXR tk-luc reporter, 24 h; normalized: DMSO 0%, positive control 100%; 3,400 tested, under 10 active; AID 743027, 2013; shares compounds with hcDAF12 agonist;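 active means mean percent activation of the reporter above a cutoff set as the average over tested compounds plus their standard deviation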
Target sequence (P55055 whole entry, looked up, the tested form may be a part): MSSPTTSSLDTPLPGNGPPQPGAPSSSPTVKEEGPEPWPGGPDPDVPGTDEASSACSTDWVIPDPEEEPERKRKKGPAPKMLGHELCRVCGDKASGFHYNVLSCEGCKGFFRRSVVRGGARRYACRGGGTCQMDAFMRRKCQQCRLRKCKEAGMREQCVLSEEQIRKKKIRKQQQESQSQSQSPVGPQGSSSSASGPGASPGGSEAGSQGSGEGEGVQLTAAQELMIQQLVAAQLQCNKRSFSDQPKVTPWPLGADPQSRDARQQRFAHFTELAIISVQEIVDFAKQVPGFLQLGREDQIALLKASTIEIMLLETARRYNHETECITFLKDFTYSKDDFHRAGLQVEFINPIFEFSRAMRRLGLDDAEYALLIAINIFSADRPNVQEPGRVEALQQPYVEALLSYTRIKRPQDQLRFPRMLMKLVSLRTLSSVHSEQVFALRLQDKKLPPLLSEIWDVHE
hcDAF12 ag – H. contortus DAF-12 receptor agonists, confirmation, cell-based, luminescence, HEK293, lit1-tk-luc, triplicate; activation, % at 6.8 µM; actives 61% (n = 3,400); HEK293 hcDAF-12 lit1-tk-luc reporter; % of Δ7-dafachronic acid response; shares compounds with hcDAF12 agonist;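 active means mean activation across triplicate tests above the threshold derived from the earlier primary screen, cut at about 5.5% in these data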;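 further: 0% = DMSO only wells and 100% = 3 µM Δ7-dafachronic acid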
* = called active by the depositor; nt = no result given.

SMILES	hcDAF12 agonist	ssDAF12 agonist	SMARCA2 act	hgDAF12 agonist	DAX1 inh-1	DAX1 inh-2	LXRb hcDAF ctr	hcDAF12 ag
c1cnc2c(OCc3nc4ccccc4[nH]3)cccc2c1	11*	1.2*	7	8	2	2	1	9.6*
CCOC(=O)N1CCC(NC(=O)c2oc3c(F)cccc3c2C)CC1	2	-1	-1	1	0	3	nt	nt
CC(=O)N[C@H](Cc1c[nH]c2ccccc12)C(=O)O	8.2*	0	1	1	-1	0	0	0
CC(NC(=O)Nc1ccc(Cl)cc1)c1ccc2c(c1)OCO2 (stereo not given)	-4	-2	-1	-6	-1	0	nt	nt
O=C1NCCCC1C(=O)N/N=C/c1ccccc1O (stereo not given)	7.5*	0	-1	2	3	0	0	2
CCC(=O)Nc1cccc(-c2ccc(N3CCN(C)CC3)nn2)c1	nt	nt	nt	nt	1	nt	nt	nt
O=C(O)C(Cc1c[nH]c2ccccc12)N1Cc2ccccc2C1=O (stereo not given)	6.9*	3.0*	1	8	4	1	1	8.0*
COc1ccc2c(c1)[nH]c1c(=O)n(N)cnc12	9.7*	1	-1	1	5.7*	1	0	6.4*
CSC(=NC#N)N1CCN(C(c2ccccc2)c2ccccc2)CC1	1	-1	-5	1	0	-1	nt	nt
O=C(Cc1n[nH]c(=O)c2ccccc12)OCC(=O)c1ccc2c(c1)OCCO2	-1	0	1	2	0	2	nt	nt
O=C(CCN1CCC(c2ccccc2)C1)c1ccccc1 (stereo not given)	nt	nt	nt	nt	1	nt	nt	nt
COc1cccc(CC(=O)N2CCCC(CO)(Cc3ccc(F)cc3F)C2)c1 (stereo not given)	-1	-1	-2	-4	0	0	nt	nt
C/[N+]([O-])=C/c1c(OCc2ccccc2)ccc2ccccc12	2	-1	1	3	1	1	nt	nt
O=C(CSc1nnc(Cc2cc(=O)[nH]c(=O)[nH]2)n1-c1ccccc1)N1CCCc2ccccc21	-1	-1	1	1	-1	0	nt	nt
O=C(O)c1cc(N/N=C/c2c[nH]c3ccccc23)ccc1Cl	8.6*	3.2*	5	2	2	0	0	10*
Cc1nc(C(=O)NNC(=O)c2ccc(Cl)cc2)c(C(F)(F)F)o1	0	-1	-5	1	0	-1	nt	nt
CC(=O)/C=C/c1ccc2ccccc2n1	8.2*	-1	3	2	-1	-2	0	1
Cc1nc2ccc(NC(=O)c3ccc([N+](=O)[O-])cc3[N+](=O)[O-])cc2s1	1	-1	1	2	-1	-1	nt	nt
